PubChem BioAssay (EPA / NIEHS)
Calls of active or inactive are those of the source. The calls were made as follows: active = hit-call score of the fitted dose curve at least 0.9, where 1 is the maximum; inactive = score below 0.9.

read-out: not listed separately; experiment: BSK_SAg_PBMCCytotoxicity: PBMC Cytotoxicity Assessment in the BioMAP Diversity Plus: SAg Assay (AID 2283093); settings: primary human HUVEC with PBMC;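 also: PBMC viability measured as Alamar Blue reduction fluorescence at 546/580 nm; fitted both ways against DMSO so a hit may be loss or gain of signal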;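 as to AC50: PBMC superantigen activated with SEB plus TSST-1 one hour after compound addition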
Method in brief: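 Alamar Blue reduction (6 h, 546/580 nm) reports PBMC cytotoxicity after 90 h superantigen activation (SEB, TSST-1; 20 ng/mL final each) with 1 h compound pre-treatment. Gain or loss of signal fitted versus DMSO.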

Compound | outcome | AC50
COCc1cnc(C2=NC(C)(C(C)C)C(=O)N2)c(C(=O)O)c1 (configuration not stated) | inactive | 
N#Cc1c[nH]cc1-c1cccc2c1OC(F)(F)O2 | inactive | 
CCCCOCN(C(=O)CCl)c1c(CC)cccc1CC |  | 33.2 µM (active)
Cc1cnc(C2=NC(C)(C(C)C)C(=O)N2)c(C(=O)O)c1 (configuration not stated) | inactive | 
COC(=O)NS(=O)(=O)c1ccc(N)cc1 | inactive | 
CCCC(=NOCC)C1=C(O)CC(CC(C)SCC)CC1=O (configuration not stated) | inactive | 
COCC(=O)N(c1c(C)cccc1C)C(C)C(=O)OC (configuration not stated) | inactive | 
N#Cc1c(Cl)cccc1Cl | inactive | 
Clc1cccc(C(Cl)(Cl)Cl)n1 | inactive | 
Nc1c(Cl)c(F)nc(OCC(=O)O)c1Cl | inactive | 
CCCCC(C#N)(Cn1cncn1)c1ccc(Cl)cc1 (configuration not stated) | inactive | 
CCOP(=S)(OCC)Oc1nc(Cl)n(C(C)C)n1 | inactive | 
CCSC(=O)N1CCCCCC1 | inactive | 
CC1(C)CCC(=Cc2ccc(Cl)cc2)C1(O)Cn1cncn1 (configuration not stated) | inactive | 
Cc1cc(C)nc(Nc2ccccc2)n1 |  | 7.57 µM (active)
CCNC(=O)NC(=O)C(C#N)=NOC | inactive | 
CNC(=O)N(C)c1nnc(C(C)(C)C)s1 | inactive | 
CS(=O)(=O)c1ccc(C(=O)C2C(=O)CCCC2=O)c([N+](=O)[O-])c1 | inactive | 

Compound | outcome | AC50
CCOP(=O)(OCC)Oc1nc(Cl)c(Cl)cc1Cl | inactive | 
CC1(C)C(C=C(Cl)Cl)C1C(=O)OC(C#N)c1cccc(Oc2ccccc2)c1 (configuration not stated) | inactive | 
CC(C)N1C(=O)c2ccccc2NS1(=O)=O | inactive | 
N#CN=C1SCCN1Cc1ccc(Cl)nc1 | inactive | 
COc1cc(OC)nc(NC(=O)NS(=O)(=O)c2ncccc2OCC(F)(F)F)n1 | inactive | 
O=C(O)c1c(Cl)ccc2cc(Cl)cnc12 | inactive | 
CC(C)Nc1nc(Cl)nc(NC(C)C)n1 | inactive | 
CN/C(=N\[N+](=O)[O-])NCc1cnc(Cl)s1 | inactive | 
O=c1n(Cl)c(=O)n(Cl)c(=O)n1Cl | inactive | 
CC(C)NC(=O)N1CC(=O)N(c2cc(Cl)cc(Cl)c2)C1=O | inactive | 
CCN(CC)c1nc(C)cc(OP(=S)(OC)OC)n1 | inactive | 
COc1cc(Cl)c(OC)cc1Cl | inactive | 
Clc1nc(Cl)nc(Nc2ccccc2Cl)n1 | inactive | 
COP(=S)(OC)Oc1ccc([N+](=O)[O-])c(C)c1 | inactive | 
CC(C)Oc1cccc(NC(=O)c2ccccc2C(F)(F)F)c1 | inactive | 
CO/N=C(/C1=NOCCO1)c1ccccc1Oc1ncnc(Oc2ccccc2Cl)c1F |  | 1.98 µM (active)
C=C(C)CN(CC)c1c([N+](=O)[O-])cc(C(F)(F)F)cc1[N+](=O)[O-] |  | 30.8 µM (active)
CCNP(=S)(OC)O/C(C)=C/C(=O)OC(C)C (configuration not stated) | inactive | 

read-out: Interleukin-8 (IL8), CXCL8 (gene 3576); experiment: BSK_SAg_IL8: BioMAP Diversity Plus: SAg Assay for Interleukin-8 (IL8) Biomarker Activity (AID 2283094); settings: primary human HUVEC with PBMC; actives raise or lower the signal
Method in brief: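 Chemicals were dosed onto a human endothelial–PBMC co-culture, and IL-8 was quantified by ELISA after 24 h. Both increases and decreases were fitted relative to DMSO.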

Compound | outcome | AC50
COCc1cnc(C2=NC(C)(C(C)C)C(=O)N2)c(C(=O)O)c1 (configuration not stated) | inactive | 
N#Cc1c[nH]cc1-c1cccc2c1OC(F)(F)O2 |  | 27.4 µM (active)
CCCCOCN(C(=O)CCl)c1c(CC)cccc1CC |  | 31 µM (active)
Cc1cnc(C2=NC(C)(C(C)C)C(=O)N2)c(C(=O)O)c1 (configuration not stated) | inactive | 
COC(=O)NS(=O)(=O)c1ccc(N)cc1 | inactive | 
CCCC(=NOCC)C1=C(O)CC(CC(C)SCC)CC1=O (configuration not stated) | inactive | 
COCC(=O)N(c1c(C)cccc1C)C(C)C(=O)OC (configuration not stated) | inactive | 
N#Cc1c(Cl)cccc1Cl | inactive | 
Clc1cccc(C(Cl)(Cl)Cl)n1 | inactive | 
Nc1c(Cl)c(F)nc(OCC(=O)O)c1Cl | inactive | 
CCCCC(C#N)(Cn1cncn1)c1ccc(Cl)cc1 (configuration not stated) | inactive | 
CCOP(=S)(OCC)Oc1nc(Cl)n(C(C)C)n1 | inactive | 
CCSC(=O)N1CCCCCC1 | inactive | 
CC1(C)CCC(=Cc2ccc(Cl)cc2)C1(O)Cn1cncn1 (configuration not stated) | inactive | 
Cc1cc(C)nc(Nc2ccccc2)n1 |  | 13.8 µM (active)
CCNC(=O)NC(=O)C(C#N)=NOC | inactive | 
CNC(=O)N(C)c1nnc(C(C)(C)C)s1 | inactive | 
CS(=O)(=O)c1ccc(C(=O)C2C(=O)CCCC2=O)c([N+](=O)[O-])c1 | inactive | 

Compound | outcome | AC50
CCOP(=O)(OCC)Oc1nc(Cl)c(Cl)cc1Cl | inactive | 
CC1(C)C(C=C(Cl)Cl)C1C(=O)OC(C#N)c1cccc(Oc2ccccc2)c1 (configuration not stated) | inactive | 
CC(C)N1C(=O)c2ccccc2NS1(=O)=O | inactive | 
N#CN=C1SCCN1Cc1ccc(Cl)nc1 | inactive | 
COc1cc(OC)nc(NC(=O)NS(=O)(=O)c2ncccc2OCC(F)(F)F)n1 | inactive | 
O=C(O)c1c(Cl)ccc2cc(Cl)cnc12 | inactive | 
CC(C)Nc1nc(Cl)nc(NC(C)C)n1 | inactive | 
CN/C(=N\[N+](=O)[O-])NCc1cnc(Cl)s1 | inactive | 
O=c1n(Cl)c(=O)n(Cl)c(=O)n1Cl | inactive | 
CC(C)NC(=O)N1CC(=O)N(c2cc(Cl)cc(Cl)c2)C1=O | inactive | 
CCN(CC)c1nc(C)cc(OP(=S)(OC)OC)n1 |  | 14.1 µM (active)
COc1cc(Cl)c(OC)cc1Cl | inactive | 
Clc1nc(Cl)nc(Nc2ccccc2Cl)n1 | inactive | 
COP(=S)(OC)Oc1ccc([N+](=O)[O-])c(C)c1 |  | 29.6 µM (active)
CC(C)Oc1cccc(NC(=O)c2ccccc2C(F)(F)F)c1 | inactive | 
CO/N=C(/C1=NOCCO1)c1ccccc1Oc1ncnc(Oc2ccccc2Cl)c1F |  | 11 µM (active)
C=C(C)CN(CC)c1c([N+](=O)[O-])cc(C(F)(F)F)cc1[N+](=O)[O-] | inactive | 
CCNP(=S)(OC)O/C(C)=C/C(=O)OC(C)C (configuration not stated) | inactive | 
